# Data: PubChem BioAssay (NCI)
# Compounds without any hit were thinned out: in the full panel of roughly 83,000, 20% have a hit.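 Method: cells in 96-well plates; compound added at one concentration; 48 h incubation; percent growth measured; values under 10 scored active.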 Values without a mark were called inactive. The source made the active and inactive calls.
# Experiments:
# Experiment in all cases: NCI-60 one-dose screen, 48 h (100 = growth as untreated, 0 = no growth, -100 = all killed)
# Conditions in all cases: 10 µM unless noted
# [1] = tested on: DU-145 prostate
# [2] = tested on: K-562 leukemia
# [3] = tested on: MALME-3M melanoma
# [4] = tested on: MDA-MB-231 breast
# [5] = tested on: RXF 393 renal
# [6] = tested on: SF-268 CNS
# [7] = tested on: SF-295 CNS
# [8] = tested on: SF-539 CNS
# [9] = tested on: UACC-257 melanoma
# [10] = tested on: M14 melanoma
# [11] = tested on: HCT-15 colon
# [12] = tested on: HT29 colon
# [13] = tested on: SNB-75 CNS
# [14] = tested on: SNB-19 CNS
# [15] = tested on: U251 CNS
# [16] = tested on: PC-3 prostate
# [17] = tested on: SK-MEL-5 melanoma
# [18] = tested on: UACC-62 melanoma
# [19] = tested on: LOX IMVI melanoma
# [20] = tested on: SK-MEL-28 melanoma
Structure (SMILES),growth [1],growth [2],growth [3],growth [4],growth [5],growth [6],growth [7],growth [8],growth [9],growth [10],growth [11],growth [12],growth [13],growth [14],growth [15],growth [16],growth [17],growth [18],growth [19],growth [20]
O=C(Nc1cccc([N+](=O)[O-])c1)c1ccc(Cl)c(Cl)c1,74.8%,79.9%,30.2%,80.7%,62.8%,54.4%,58.7%,83%,92.5%,93.1%,93.2%,78.3%,-2.87% (active),53.5%,62.4%,60.7%,89.4%,74.4%,63.6%,53.5%
CCN1CCN(Cc2ccc(NC(=O)Nc3nc(-c4cc(OC)c(OC)c(OC)c4)cs3)cc2C(F)(F)F)CC1,38.7%,-9.87% (active),-49.8% (active),-13.8% (active),22.6%,34.8%,-38% (active),-6.61% (active),-13.1% (active),-78.6% (active),-12.6% (active),0.541% (active),24.2%,33.7%,15.3%,6.09% (active),-95.3% (active),-68.4% (active),-82.7% (active),-51.3% (active)
COc1ccc(Cl)c(Nc2nc3ccccc3nc2NS(=O)(=O)c2cccc(NC(=O)C(C)(C)N)c2)c1,62.4%,63.3%,69.5%,68.3%,-10.2% (active),49.8%,12.2%,13.7%,56.9%,51.7%,44.9%,27.7%,-20.2% (active),63.9%,35%,22.3%,57.1%,36.5%,25.8%,53.1%
CCCCn1c(C)nc2cc(Nc3nc(N4CCCCC4)nc4nc[nH]c34)ccc21,60.2%,28.7%,61.5%,39.2%,22.1%,60.4%,47.1%,71.2%,62.1%,32.8%,52.9%,59.8%,11.4%,73.3%,58.5%,25.7%,-31.7% (active),45.4%,33.7%,76%
O=C(Nc1ccc(-c2ccnc(Nc3ccc(N4CCOCC4)cc3)n2)cc1)[C@@H]1CCCN1,67.1%,16%,71.5%,48.6%,5.11% (active),55.6%,35.9%,25.3%,16.8%,51.7%,23.3%,18.6%,-1.55% (active),83.4%,51.4%,61.2%,49.2%,68.5%,30.4%,54.5%
Cc1cccc(Cl)c1NC(=O)c1cnc(Nc2cc(N3CCOCC3)cc(N3CCOCC3)c2)s1,3.54% (active),5.18% (active),61.3%,20.5%,-30% (active),34%,34%,6.88% (active),64.3%,35.9%,22.2%,-10.2% (active),-43.3% (active),47.4%,54.6%,45.7%,65.1%,41.6%,-71.8% (active),63.6%
O=C(Cc1ccc(/C=C/C(=O)c2ncc[nH]2)cc1)Nc1ccc(Br)cc1,19.9%,1.86% (active),74.4%,10%,19.4%,22.2%,26.9%,-51.1% (active),69.8%,31.4%,-5.46% (active),-21% (active),40.5%,8.45% (active),-63.5% (active),17%,54.8%,31%,-65% (active),73.4%
CCOc1cccc(/C=N/NC(=O)c2ccccc2Nc2ccnc(C(F)(F)F)c2)c1O,26.2%,15.5%,18.1%,47%,23.9%,13%,17.7%,0.222% (active),10.2%,-29.2% (active),34.2%,47.9%,14.1%,21.1%,15.2%,54.2%,-67% (active),3.69% (active),7.4% (active),21.1%
COc1cc2ncnc(Oc3cccc(NC(=O)Nc4cc(C(C)(C)C(F)(F)F)on4)c3)c2cc1OC,31.4%,2.56% (active),2.64% (active),10.7%,16.7%,26.9%,38.2%,33%,-10.4% (active),-2.42% (active),22.4%,6.54% (active),38.1%,74.9%,50.8%,35.1%,0.0888% (active),-10.5% (active),0.911% (active),-3.09% (active)
O=C(CNc1nc(-c2ccc(Cl)cc2)cs1)Nc1ccc(-c2nc3ccccc3s2)cc1,95%,96.4%,102%,84.7%,106%,90.8%,98.6%,97%,100%,88.2%,110%,108%,77.8%,98.2%,91.6%,90.7%,87.7%,91.9%,95.6%,111%
Cn1nccc1Nc1nccc(-c2ccn([C@H](CO)c3ccc(Cl)c(F)c3)c(=O)c2)n1,93.5%,84.2%,0.796% (active),90.8%,108%,96.4%,98.3%,104%,1.1% (active),24.3%,94.1%,19.9%,101%,94.1%,86.2%,111%,70.7%,9.88% (active),58.5%,16.9%
Ic1ccccc1-c1ccccc1,114%,104%,95%,102%,105%,105%,122%,108%,99%,103%,112%,114%,95.3%,101%,105%,99.9%,111%,100%,103%,113%
O=C1CCC(=O)CC1,110%,96.7%,110%,105%,113%,98.8%,101%,95.3%,89.4%,98.1%,102%,102%,88.8%,93.9%,99.4%,92.7%,109%,99%,101%,112%
COC(=O)[C@H](C)NC(=O)[C@@H](OC)[C@@H]1Cc2cc3cc(OC4CC(OC5CC(O)C(O)C(C)O5)C(O)C(C)O4)c(C)c(O)c3c(O)c2C(=O)[C@H]1OC1CC(OC2CC(OC3CC(C)(O)C(O)C(C)O3)C(O)C(C)O2)C(O)C(C)O1 (stereo not given in full),13.2%,7.1% (active),-49.3% (active),18.4%,-70.3% (active),14.1%,3.96% (active),-33.2% (active),-0.386% (active),-23.9% (active),19.3%,3.99% (active),-63.8% (active),8.48% (active),7.45% (active),8.21% (active),-67.4% (active),-52.8% (active),-27.4% (active),-37.7% (active)
Cc1ccc(C(=O)Nc2ccc(CN3CCN(C)CC3)c(C(F)(F)F)c2)cc1C#Cc1cnc2cccnn12,-99.7% (active),-64.9% (active),-85.5% (active),-85% (active),-95.1% (active),-96.4% (active),-95.7% (active),-97.2% (active),-88.3% (active),-88.8% (active),-83.1% (active),-69.8% (active),-99.1% (active),-98.3% (active),-98.5% (active),-64.1% (active),-98.8% (active),-89.1% (active),-94% (active),-97% (active)
